Screens: PubChem BioAssay, National Center for Advancing Translational Sciences (NCATS)
Many of the other results were omitted from the sample, so hits are more common in it than they were.
LASV entry inh = Lassa virus entry inhibition; Lassa virus pseudotype entry inhibition, cell reporter; Potency, µM (series often up to 37.9 µM), actives largely listed as inhibitors; 300,000 tested, 1.2% active; calls by dose curve; tested in HEK293 cells; also: nearly all actives have a fitted effect of over 50% in size
Vaccinia Venus = vaccinia inhibition (Venus reporter); Vaccinia virus Venus reporter expression, fluorescence; Potency, µM (titrated, usually from 36.5 µM), usual class: inhibitors; 330,000 tested, 0.46% active; AID 720580; calls by dose curve; tested in A549 cells; also: nearly all actives have a fitted effect of over 30% in size
Shiga toxin inh = blocks Shiga toxin action in Vero cells; Vero cells, Shiga toxin protein synthesis inhibition reporter; AID 2315; inhibition, % at 38.7 µM; 290,000 tested, 9.2% active; in the data active = inhibition mostly above about 28%, no sharp cut-off; inactive = mostly below about 43%
MARV entry inh = blocks Marburg virus binding to or entry into cells; Potency, µM (top dose mostly 37.8 µM), usual class: inhibitors; Marburg virus pseudotyped entry inhibition, cell reporter; 300,000 tested, 1.8% active; calls by dose curve; tested in HEK293 cells
Cycloheximide cs = counter-screen hit for Shiga toxin inhibitors, cycloheximide; 300,000 tested, 12% active; cell reporter, cycloheximide protein synthesis inhibition counterscreen; max response, %; in the data active = max response mostly above about 13%, no sharp cut-off; inactive = mostly below about 14%; also: read at 38.3 µM for the half of the compounds with a filed dose
Vaccinia mCherry = vaccinia inhibition (mCherry reporter) | 310,000 tested, 0.63% active | Potency, µM (doses to about 36.5 µM), most hits filed as inhibitors | Vaccinia virus mCherry reporter infection, fluorescence; calls by dose curve; tested in A549 cells; also: nearly all actives have a fitted effect of over 35% in size
Large screens that a line does not name were inactive.

O=C1OC(c2ccccc2)=C/C1=C/N1CCOCC1	Shiga toxin inh 63, Cycloheximide cs 17
Cc1cc(C)cc(NC(=O)CN2C(=O)COc3ccc(S(=O)(=O)Nc4ccccc4)cc32)c1	none (no result: Shiga toxin inh, MARV entry inh, Cycloheximide cs)
COc1cc(Cl)c(C)cc1NC(=O)c1ccc2c(c1)OCO2	none (no result: LASV entry inh, Vaccinia Venus, MARV entry inh, Vaccinia mCherry)
CC(=O)OC1CC(OC2C(O)CC(OC3C(O)CC(OC4CCC5(C)C(CCC6C5CCC5(C)C(C7=CC(=O)OC7)CCC65O)C4)OC3C)OC2C)OC(C)C1OC1OC(CO)C(O)C(O)C1O (stereo not drawn)	LASV entry inh 0.1µM, Vaccinia Venus 5.6µM, MARV entry inh inconclusive, Vaccinia mCherry 4.5µM (no result: Shiga toxin inh, Cycloheximide cs)
Cc1nc(N2CCN(C)CC2)c2nnn(Cc3ccccc3)c2n1	none (no result: LASV entry inh, Shiga toxin inh, MARV entry inh, Cycloheximide cs)
COc1ccccc1C1CC(=O)Nc2cc3c(cc21)OCCO3 (stereo not drawn)	LASV entry inh inconclusive, Vaccinia Venus inconclusive, MARV entry inh 2.1µM, Vaccinia mCherry inconclusive
Nc1nc(-c2ccc(C(=O)O)cc2)cs1	none
O=C(Cc1ccccc1)Nc1scc(-c2ccccc2)c1C(=O)N1CCOCC1	LASV entry inh inconclusive, MARV entry inh inconclusive
O=C(Nc1cccc(/C=C/c2ccccn2)c1)c1cc(Cl)ccn1	Shiga toxin inh 43.3, Cycloheximide cs 28.6 (no result: LASV entry inh)
CSc1ccc(/C=C(\C#N)C(=O)NC2CCCCC2)cc1	MARV entry inh inconclusive
Cc1ccccc1OCC(=O)Nc1ccc(N2CCN(C)CC2)c(Cl)c1	Shiga toxin inh 85, MARV entry inh inconclusive, Cycloheximide cs 29
Nc1c(C(=O)Nc2ccc(F)cc2)sc2nc(-c3ccco3)ccc12	LASV entry inh inconclusive, MARV entry inh inconclusive, Cycloheximide cs 32.4
Cc1ccc(-c2nc3ccccc3c(=O)n2-c2cc(C)ccn2)cc1	Cycloheximide cs 30.1
Cc1cc(NC(=O)CN(c2cccc(C)c2C)S(=O)(=O)c2ccccc2)ccc1Br	LASV entry inh inconclusive, MARV entry inh inconclusive (no result: Shiga toxin inh, Cycloheximide cs)
CC(=O)N(/N=C/c1ccc(C)cc1)c1nc(CCl)cs1	LASV entry inh inconclusive, Vaccinia mCherry inconclusive
COc1ccccc1NC(=O)c1cccc(N2C(=O)C3C4C=CC(C4)C3C2=O)c1 (stereo not drawn)	none
CNc1ccc(Br)cc(C(=O)/C=C/c2cccc(OC)c2)c1=O	LASV entry inh inconclusive, MARV entry inh inconclusive, Cycloheximide cs 13 (no result: Vaccinia Venus, Vaccinia mCherry)
CSc1ccccc1C(=O)Nc1nc2ccccc2[nH]1	LASV entry inh inconclusive, Shiga toxin inh 73, MARV entry inh inconclusive, Cycloheximide cs 39
O=S(=O)(Nc1cccc2ccccc12)c1cccs1	Cycloheximide cs 9.3
O=C(CCS(=O)(=O)c1ccc(Cl)cc1)NCCN1C(=O)S/C(=C\c2ccccc2F)C1=O	Shiga toxin inh 66.9, Cycloheximide cs 33.7
O=C(NNC(=O)c1cccc2ccccc12)c1cccc(Cl)c1	LASV entry inh inconclusive (no result: Shiga toxin inh, Cycloheximide cs)
Cc1ccc(-n2cc(C(=O)c3ccccc3O)cn2)cc1	LASV entry inh 3.5µM, Shiga toxin inh 61, MARV entry inh inconclusive, Cycloheximide cs 53
CCc1nnc(NS(=O)(=O)c2ccc(N=Cc3c(C)[nH]n(-c4ccc(C)c(C)c4)c3=O)cc2)s1	Cycloheximide cs 11.7
COc1cccc(Nc2ncnc3c2cnn3-c2cccc(C)c2)c1	Shiga toxin inh 78, Cycloheximide cs 27 (no result: Vaccinia Venus, Vaccinia mCherry)
O=C1c2ccccc2-c2onc3c(Oc4ccccc4)cc(O)c1c23	Cycloheximide cs 22.2 (no result: LASV entry inh, Vaccinia Venus, Vaccinia mCherry)
O=[N+]([O-])c1cccc(-c2nc(-c3ccccn3)no2)c1	Shiga toxin inh 72, Cycloheximide cs 46 (no result: LASV entry inh, Vaccinia Venus, MARV entry inh, Vaccinia mCherry)
CCCOCc1cc(CN2CCN(c3cccc(Cl)c3)CC2)c(O)c2ncccc12	LASV entry inh inconclusive, MARV entry inh inconclusive, Vaccinia mCherry 2.8µM (no result: Shiga toxin inh, Cycloheximide cs)
CCCCOC(=O)c1ccc(NC(=O)c2ccc3c(c2)CCCN3S(C)(=O)=O)cc1	LASV entry inh inconclusive, MARV entry inh inconclusive (no result: Shiga toxin inh, Cycloheximide cs)
COc1cccc(CNc2ccc3c(c2)nc(C)n3C)c1OC	Shiga toxin inh 61, Cycloheximide cs 33 (no result: LASV entry inh, Vaccinia Venus, MARV entry inh, Vaccinia mCherry)
Cc1cccc(NC(=O)c2ccoc2C)n1	Shiga toxin inh 84, Cycloheximide cs 29 (no result: Vaccinia mCherry)
O=C(O)c1csc(-c2cccs2)n1	none
CCCN1CNc2c(c(=O)[nH]c(=S)n2CCc2ccc(OC)cc2)C1	none (no result: LASV entry inh, Shiga toxin inh, MARV entry inh, Cycloheximide cs)
Cc1c(Cl)cccc1NC(=O)CCC(=O)N/N=C/c1ccc[nH]1	LASV entry inh inconclusive, Vaccinia Venus inconclusive, MARV entry inh 3.2µM, Vaccinia mCherry inconclusive
O=C(CSc1nc2ccccc2c(=O)n1NC(=O)c1ccccc1)c1ccc(Cl)cc1	LASV entry inh inconclusive, Shiga toxin inh 98, MARV entry inh inconclusive, Cycloheximide cs 34 (no result: Vaccinia Venus, Vaccinia mCherry)
CCCCC(=O)N1CCN(c2nc3ccc(F)cc3s2)CC1	Shiga toxin inh 35 (no result: LASV entry inh, Vaccinia Venus, MARV entry inh, Vaccinia mCherry)
O=C(c1ccccc1Cl)N1N=C(c2ccc(Br)cc2)CC1c1nc2ccccc2[nH]1 (stereo not drawn)	LASV entry inh inconclusive, MARV entry inh inconclusive, Cycloheximide cs 17, Vaccinia mCherry inconclusive
CCOc1ccc(S(=O)(=O)NCC(c2cccs2)S(=O)(=O)c2ccc(C)cc2)cc1 (stereo not drawn)	LASV entry inh inconclusive (no result: Shiga toxin inh, MARV entry inh, Cycloheximide cs)
Cc1ccc(C)c(OCC(=O)N/N=C/c2c(C)nn(-c3ccccc3)c2Cl)c1	none (no result: LASV entry inh, Vaccinia Venus, Vaccinia mCherry)
CC(C)C(NS(=O)(=O)c1ccccc1)C(=O)N1CCN(C(=O)c2ccco2)CC1 (stereo not drawn)	none
CCOc1cc(/C=N/NC(=O)c2ccc(NC(=O)C3CC3)cc2)ccc1O	none (no result: LASV entry inh, Vaccinia Venus, MARV entry inh, Vaccinia mCherry)
CCOc1ccc(N=C2NC(=O)S/C2=C\c2ccc(N(C)C)cc2)cc1	Shiga toxin inh 59, Cycloheximide cs 22 (no result: Vaccinia Venus, Vaccinia mCherry)
COc1ccc(Cl)c2sc(NC(=O)c3ccc(S(=O)(=O)N4CCOCC4)cc3)nc12	none (no result: Shiga toxin inh, MARV entry inh, Cycloheximide cs)
Cc1ccc(Nc2c3c(nc4nc(-c5cccs5)nn24)CCCC3)cc1F	LASV entry inh inconclusive, Vaccinia Venus inconclusive, Vaccinia mCherry 11µM (no result: Shiga toxin inh, MARV entry inh, Cycloheximide cs)
O=C(C1CCCCC1)N1CCCc2ccccc21	Cycloheximide cs 21.6 (no result: Vaccinia mCherry)
Cc1nn(-c2ccccc2)c(Cl)c1/C=N/NC(=O)C1COc2ccccc2O1 (stereo not drawn)	none (no result: Vaccinia Venus, Vaccinia mCherry)
CCC(=O)NCC(c1cccs1)S(=O)(=O)c1ccc(C)cc1 (stereo not drawn)	none (no result: LASV entry inh, Vaccinia Venus, MARV entry inh, Vaccinia mCherry)
CCOc1ccc(NC(=O)Cn2c(=O)n(CCc3ccccc3)c(=O)c3c4c(sc32)CCCC4)cc1	none (no result: Shiga toxin inh, Cycloheximide cs)
